Shn3 inh set2: Schnurri-3 reporter inhibition in Clone20 osteoblasts | inhibition, % at 12.5 µM | Clone20 osteoblast Shn3 3'UTR firefly luciferase, 24 h | 360,000 compounds, 0.52% hits;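 active = mean inhibition of at least 75% with every replicate also reaching 75%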;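 note: 0% = median of neutral control wells and 100% = pilot-screen positive control compound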
697 NFkB inh: lowers PMA/ionomycin-induced NF-kB signal in 697 B cells; inhibition, % at 4 µM; AID 435022; 330,000 compounds, 0.33% hits; 697 B-cell NF-kB luciferase reporter, 16 h; in the data active = inhibition above about 35%
LMP1 NFkB inh: inhibitors of Epstein-Barr LMP1-induced NF-kappaB reporter | LMP1-induced NF-kappaB luciferase reporter cells, luminescence | AID 504558 | inhibition, % at 12.5 µM | 350,000 compounds, 0.69% hits; in the data active = inhibition above about 41%;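 note: 0% = neutral control wells and 100% = reference inhibitor control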
Gli-Sufu antag: blocks Gli-Sufu signaling in a luciferase reporter | Sufu-KO-LIGHT fibroblasts, Gli luciferase reporter luminescence | inhibition, % at 5 µM | 340,000 compounds, 0.74% hits;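 active = inhibition above about 55%, limit read from the data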;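 note: 0% = DMSO-treated cells and 100% = wells with medium but no cells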
Jurkat NFkB inh: lowers PMA/ionomycin-induced NF-kB signal in Jurkat cells. PMA/ionomycin-induced NF-kB luciferase reporter, luminescence. inhibition, % at 4 µM. 330,000 compounds, 0.53% hits; in the data active = inhibition above about 50%
TRPM1 prom inh: MITF TRPM1 promoter inhibition in SK-MEL-5 cells. SK-MEL-5 TRPM1 promoter luciferase, 24 h. inhibition, % at 12.5 µM. 330,000 compounds, 0.83% hits. AID 488899;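 active = mean inhibition across replicates of 60% or more, whatever share of single replicates reaches that level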
Gli antag conf: Gli-SUFU antagonism confirmation, single concentration. shares compounds with Gli-Sufu antag. Sufu-KO-LIGHT cells, Gli luciferase reporter, luminescence. inhibition, % at 5 µM. 2,500 compounds, 40% hits. AID 602428;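 active = mean inhibition at 5 µM reaching about 45%, limit read from the data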;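 note: plate controls were DMSO-treated cells for no effect and wells lacking cells for full effect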
SufuKO cytotox: counter-screen for Gli-SUFU antagonists: cytotoxicity | cytotoxicity, % at 5 µM | Sufu-KO-LIGHT cells cytotoxicity, ATP luminescence | shares compounds with Gli-Sufu antag | 2,500 compounds, 32% hits;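 active = mean cytotoxicity at 5 µM above about 25%, limit read from the data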;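 note: cells exposed to compound overnight for roughly 16 to 18 hours; plate controls were DMSO wells with cells for no effect and medium without cells for full effect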
Wnt3a counter: inhibits Wnt3a reporter, counter-screen for Gli-SUFU antagonists. AID 651995. 2,500 compounds, 20% hits. inhibition, % at 6.25 µM. Wnt-LIGHT cells, Wnt3a-driven luciferase reporter, luminescence. shares compounds with Gli-Sufu antag;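 active = mean inhibition above about 25%, limit read from the data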
The depositor's hits bear a star; x = no result given. The list is not random: actives were taken first. Their share in the collection is about 2.3%.

SMILES | Shn3 inh set2 | 697 NFkB inh | LMP1 NFkB inh | Gli-Sufu antag | Jurkat NFkB inh | TRPM1 prom inh | Gli antag conf | SufuKO cytotox | Wnt3a counter
CCOC(=O)Cn1c(COc2ccccc2OC)[n+](C)c2ccccc21 | 12.6 | 2.9 | x | 52.0 | 8.3 | x | 17.7 | 13.8 | 18.0
Cc1ccc(S(=O)(=O)N(C)CC(=O)NNC(=O)CCS(=O)(=O)c2ccccc2)cc1 | -0.5 | 5.1 | 0.6 | -4.9 | -7.8 | x | x | x | x
COc1ccc2ccccc2c1CN(C)Cc1ccccc1 | 10.5 | 2.5 | 8.5 | 82.6* | -0.2 | -4.3 | 17.7 | 14.2 | -7.2
c1ccc(-c2nn(-c3ccccc3)[n+](-c3ccccc3)n2)cc1 | 36.9 | x | 0.1 | 63.3* | x | 62.4* | 66.7* | 13.5 | 32.8*
CN(C)c1cc[n+](CC(=O)Nc2ccc(Cl)c([N+](=O)[O-])c2)cc1 | 8.3 | -23.7 | -12.5 | 2.6 | -7.6 | 3.7 | x | x | x
Cc1nc(S(=O)(=O)c2cccc(Cl)c2)nc2c1CCC2 | -8.0 | 11.2 | -0.5 | -23.2 | -3.9 | -2.2 | x | x | x
O=C(NCC1CCCO1)c1nn2c(C(F)(F)F)cc(-c3ccc(Br)o3)nc2c1Br (stereo not drawn) | 5.0 | 19.3 | 1.6 | 56.4* | 8.5 | -7.8 | 17.9 | 15.3 | -2.4
CC(CCCC(C)(C)O)NC(=O)c1cc(COc2ccc3ncccc3c2)on1 (stereo not drawn) | 89.9* | -34.0 | 10.2 | 51.0 | 47.3 | 10.8 | 56.3* | 21.8 | 31.1*
Cc1cc(C(F)(F)F)cc(NNC(=O)NC(=O)c2c(F)cccc2Cl)n1 | 5.6 | 3.2 | -0.5 | 4.1 | -12.4 | -3.8 | x | x | x
CN1CCN(NC(=O)c2ccc(F)cc2)CC1 | -16.2 | -7.3 | -3.9 | 23.7 | 3.5 | 1.7 | x | x | x
COc1cc(/C=N/n2c(C)n[nH]c2=S)ccc1OCc1ccc(F)cc1 | -119.3 | -14.9 | -4.0 | -30.1 | -48.0 | -85.0 | x | x | x
C=CCNc1nc2c(c(=O)n(C)c(=O)n2C)n1CCCCCC | 87.6* | 6.5 | 1.4 | 68.7* | 47.9 | 32.8 | 74.7* | 35.5* | 40.0*
CCOC(=O)C1=C(C)NC(C)=C(C(=O)OCC)C1c1cccc([N+](=O)[O-])c1 | 2.4 | x | -11.3 | x | x | x | x | x | x
O=C(N/N=C/c1ccco1)c1cccc(S(=O)(=O)Nc2ccccc2Cl)c1 | 11.6 | -32.6 | -12.2 | -3.4 | 2.5 | -15.4 | x | x | x
CCCc1nc(SCC(=O)Nc2nnc(SCC)s2)c2c(=O)n(C)c(=O)n(C)c2n1 | 46.0 | 2.6 | 19.7 | 57.8* | 8.2 | 7.7 | 55.7* | 34.6* | 6.7
CC(=O)c1cc(-c2ccccc2)n(CCC(=O)NC2CCCCCCC2)c1C | 1.5 | 8.5 | -5.8 | 69.5* | 13.3 | 20.0 | 12.9 | -10.2 | -44.2
CN(C1=NC(=O)CS1)c1ccc(O)cc1 | 5.4 | 0.8 | -2.8 | 1.5 | -2.2 | -0.5 | x | x | x
Cc1cc2oc(=O)cc(CN3CCN(Cc4ccc5c(c4)OCO5)CC3)c2cc1C | 18.4 | 29.1 | -0.4 | -1.2 | 2.0 | -2.3 | x | x | x
O=C(NNc1nc(=O)c2cccnc2s1)c1ccccc1O | 14.8 | -21.8 | -7.0 | 85.0* | -11.2 | 16.4 | 24.9 | 26.7* | -20.7
COCCNc1nc(C)cc(-c2cc(C(=O)NCc3ccccc3)on2)n1 | 1.5 | 13.3 | 4.2 | -4.1 | -5.8 | 7.2 | x | x | x
Cc1ccc2c(c1)nnn2C1CCN(S(=O)(=O)c2ccc(C(=O)N3C(C)CCCC3C)cc2)CC1 (stereo not drawn) | 84.4 | -51.7 | 18.9 | 67.0* | 15.2 | 26.1 | 69.5* | 29.6* | 18.4
CS(=O)(=O)N1CCC(C(=O)Nc2ccccc2F)CC1 | 3.4 | 7.9 | 0.5 | 3.2 | 5.2 | 0.3 | x | x | x
COC(=O)c1cccc(NS(=O)(=O)c2cccs2)c1C | -1.8 | x | 0.3 | -5.0 | x | -8.9 | x | x | x
CC1CCN(Cc2ccc(-c3nnn(CC(=O)Nc4ccccc4Cl)n3)cc2)CC1 | 87.0* | -0.6 | 7.3 | 58.2* | 20.3 | -11.9 | 73.1* | 32.6* | 6.1
Cc1nc2cc(NC(=O)c3ccc(Cl)cc3)ccc2n1C | -60.8 | -82.5 | 17.9 | -91.8 | -124.0 | -10.7 | x | x | x
SMILES | Shn3 inh set2 | 697 NFkB inh | LMP1 NFkB inh | Gli-Sufu antag | Jurkat NFkB inh | TRPM1 prom inh | Gli antag conf | SufuKO cytotox | Wnt3a counter
CC#CC[N+](C)(C)CCCCCCCCCCCC | 77.4 | 32.1 | 25.3 | 87.7* | 35.9 | 64.7* | 88.6* | 31.2* | 16.8
Cc1ccc(C(=O)/C=C/Nc2cccc(O)c2)cc1 | 5.1 | -109.4 | 10.1 | -49.3 | -69.5 | 0.3 | x | x | x
COc1ccc(NC(=O)c2ccc3c(c2)N(C)CCS3)cc1 | -136.5 | -10.0 | -56.7 | -100.4 | -111.1 | x | x | x | x
CCN1C(=O)C(=O)N(CC(=O)N(C)CC(=O)Nc2ccccc2C(F)(F)F)C1=O | -20.0 | 16.1 | 7.4 | 6.5 | -1.8 | -6.0 | x | x | x
Cn1ncc2c(c(SCc3ccc(Cl)cc3Cl)nn2C)c1=O | -17.2 | -1.9 | -5.9 | 0.3 | 16.8 | -10.0 | x | x | x
COc1ccc(C)cc1NC(=O)CCN1CCN(c2ccccc2F)CC1 | 5.6 | 1.6 | -16.6 | 58.8* | 0.8 | 1.7 | 14.8 | 10.8 | -1.4
O=C(NCCN1CCOCC1)c1ccc(Cl)c([N+](=O)[O-])c1 | 16.9 | 0.2 | 17.4 | 13.1 | 5.9 | -4.7 | x | x | x
O=C(O)c1ccc(-c2noc(-c3cccc(Cl)c3)n2)cc1 | -80.7 | -117.3 | -4.7 | -19.2 | -23.2 | -91.4 | x | x | x
CCc1ccc2c(c1)C(=O)c1ccccc1C2=O | -66.1 | -70.6 | -23.1 | -48.3 | -73.4 | -35.8 | x | x | x
COc1ccc(CC2C(=O)NC(C)C(=O)N(C)C3Cc4ccc(cc4)Oc4cc(ccc4O)CC(C(=O)NC(C)C(=O)NC(C)C(=O)N2C)N(C)C3=O)cc1 (stereo not drawn) | 95.0* | x | 81.6* | 91.4* | x | 98.4* | 95.9* | 89.7* | 103.9*
CN(C)c1ccc(/C=N/NC(=O)C[n+]2ccccc2)cc1 | 10.2 | -3.6 | -7.9 | 52.6 | -9.7 | -10.3 | 9.7 | 5.7 | -13.9
COc1ccc(C(CNC(=O)c2cc(S(=O)(=O)N3CCN(c4ccccc4)CC3)ccc2Cl)N(C)C)cc1 (stereo not drawn) | 48.9 | -16.7 | 12.2 | 68.3* | 16.5 | 23.2 | 21.5 | 13.0 | -43.3
CNS(=O)(=O)c1cc(N(C)S(=O)(=O)c2ccc(C)cc2)c(C)cc1C | -3.8 | 13.9 | -11.8 | 3.4 | -3.7 | -8.6 | x | x | x

Bioassay records (PubChem)
